This is an account of results in publication PMC4336329 (PLoS ONE, 2015).

The structures appear in SMILES notation. In all, about 310,000 compounds went through this assay and about 2,200 (0.71%) showed an effect of 50% or more. The effect is printed as a negative number. For the sample, strong results were picked, then their nearest neighbours and some compounds at random.

Sequence of human ether-à-go-go-related gene (hERG) potassium channel (Q12809 whole entry, looked up): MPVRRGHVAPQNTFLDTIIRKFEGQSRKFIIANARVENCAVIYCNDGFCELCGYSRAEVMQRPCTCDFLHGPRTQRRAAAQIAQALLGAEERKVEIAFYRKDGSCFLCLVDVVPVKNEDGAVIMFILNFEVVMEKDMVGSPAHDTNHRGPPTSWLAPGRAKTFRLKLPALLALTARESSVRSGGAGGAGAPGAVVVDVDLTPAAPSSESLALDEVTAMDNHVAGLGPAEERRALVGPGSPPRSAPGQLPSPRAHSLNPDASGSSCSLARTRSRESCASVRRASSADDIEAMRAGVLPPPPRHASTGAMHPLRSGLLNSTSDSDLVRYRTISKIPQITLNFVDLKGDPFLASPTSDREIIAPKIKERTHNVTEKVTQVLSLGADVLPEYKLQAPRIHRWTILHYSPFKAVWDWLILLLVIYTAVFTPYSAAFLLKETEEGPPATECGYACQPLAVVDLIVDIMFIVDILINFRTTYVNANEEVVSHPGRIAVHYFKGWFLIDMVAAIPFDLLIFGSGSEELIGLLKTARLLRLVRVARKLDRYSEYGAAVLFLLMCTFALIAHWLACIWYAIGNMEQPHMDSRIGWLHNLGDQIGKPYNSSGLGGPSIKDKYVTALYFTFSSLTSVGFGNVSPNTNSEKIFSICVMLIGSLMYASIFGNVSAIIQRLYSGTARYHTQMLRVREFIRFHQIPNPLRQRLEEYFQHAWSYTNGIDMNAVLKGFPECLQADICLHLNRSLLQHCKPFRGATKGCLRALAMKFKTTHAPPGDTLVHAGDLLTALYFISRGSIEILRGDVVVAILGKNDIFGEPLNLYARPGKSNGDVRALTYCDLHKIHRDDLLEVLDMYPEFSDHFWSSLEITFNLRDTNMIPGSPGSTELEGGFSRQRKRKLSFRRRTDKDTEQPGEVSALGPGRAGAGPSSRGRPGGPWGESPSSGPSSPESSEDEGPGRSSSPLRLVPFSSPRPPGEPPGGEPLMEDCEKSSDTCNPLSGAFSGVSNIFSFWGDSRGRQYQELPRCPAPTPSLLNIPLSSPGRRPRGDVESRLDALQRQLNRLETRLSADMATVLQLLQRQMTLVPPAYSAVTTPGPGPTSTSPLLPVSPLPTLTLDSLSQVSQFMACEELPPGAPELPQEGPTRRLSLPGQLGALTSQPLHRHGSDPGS

The experiment addresses human ether-à-go-go-related gene (hERG) potassium channel (human, UniProt Q12809). Description: primary screen, population patch clamp on CHO cells stably expressing hERG; higher = less effect of the substance.
For `Cc1ccc(NC(=O)Cc2ccc([N+](=O)[O-])cc2)c(Br)c1`, the “hERG current change (%, negative = inhibition) at 1uM” value amounted to 5.32%. With `COc1ccc(NC(=O)[C@@H](NC(=O)N2C[C@H]3C[C@@H](C2)c2cccc(=O)n2C3)C(C)C)cc1` the figure was 8.5%.

On to `CNC(=S)NNC(=O)c1ccccc1Br`, for which the “hERG current change (%, negative = inhibition) at 1uM” value worked out at 15.2%. With `COc1cc(O)c(C(CCN2CCN(c3ccccc3)CC2)c2ccc3c(c2)OCO3)c(OC)c1` (centres unmarked) the figure was 5.8%; with `Cc1c(CCOC(=O)CC23CC4CC(CC(C4)C2)C3)sc[n+]1CC(=O)c1ccc(Br)cc1.[Br-]`, -63.5%.

Regarding `Cc1ccc(N2CCN(CCCN3C(=O)C4CCCN4C3=O)CC2)cc1.Cl` (centres unmarked), the “hERG current change (%, negative = inhibition) at 1uM” value is recorded as 4.77%. With `Cc1c2ccccc2nc2c(F)c(N(C)C)c(F)c(F)c12` the figure was 19.7%. With `CCOc1ccccc1CN1CCN(Cc2ccon2)CC1CCO` (centres unmarked) the figure was -7.08%; with `CC1CCCCN1CC(O)COc1ccc(OCC(O)CN2CCCCC2C)cc1` (centres unmarked), 13.5%. With `COc1ccccc1C(=O)Nc1ccnn1C1CCN(Cc2ccc3nonc3c2)CC1`, the “hERG current change (%, negative = inhibition) at 1uM” value is reported as -61.8%. With `CCCN1CCC(=O)N([C@H](COc2ccccc2)Cc2ccccc2)CC1` the figure was -52.4%; with `CC1CCN(CCCCOc2ccccc2-c2ccccc2)CC1.O=C(O)C(=O)O`, -74.9%; with `COc1ccccc1CCNC(=O)c1ccc(OC)c(OC2CCN(C(C)C)CC2)c1`, -4.22%. With `Cc1[nH]n(-c2ccc([N+](=O)[O-])cc2)c(=O)c1C=NCCN1CCN(C(=O)c2ccc(Br)cc2)CC1` the figure was -77.4%. Turning to `COc1ccccc1NC(=O)COC(=O)/C=C/c1ccc2c(c1)OCO2`, the “hERG current change (%, negative = inhibition) at 1uM” value is on record as 9.01%. With `O=C(CN1C(=O)CCC1=O)Nc1nc(-c2nc3ccccc3s2)cs1` the figure was -4.37%; with `N=c1c(S(=O)(=O)c2ccccc2)cc2c(=O)n3ccccc3nc2n1CC1CCCO1` (centres unmarked), -17%; with `COc1ccccc1N1CCN(CCCNC(=O)Nc2ccccc2)CC1`, -28.8%. With `CCn1nc(NC(=O)COC)c2cc3cc(C)ccc3nc21` the figure was 9.09%; with `Cc1nnsc1C(=O)Nc1ccc(S(=O)(=O)N2CCCCC2C)cc1` (centres unmarked), 12.5%. For the compound `C/C(=N\NC(=O)C1(C)CC1(Br)Br)c1cccc(NC(=O)c2ccc(C)o2)c1` (centres unmarked), the “hERG current change (%, negative = inhibition) at 1uM” value worked out at 11.8%. To `O=C(c1cccc(C(F)(F)F)c1)N1CCN(S(=O)(=O)c2ccc(Cl)s2)CC1` belongs 3.68%; to `CCOC(=O)C1(CCCc2ccccc2)CCN(C2CCC2)CC1`, -57.1%. To `O=C(c1cccn2c(=O)c3cc(Cl)ccc3nc12)N1CCN(Cc2ccc3c(c2)OCO3)CC1` belongs -33.5%. To `O=C(Cc1ccccc1)N1CCN(S(=O)(=O)c2ccc([N+](=O)[O-])cc2)CC1` belongs -24.6%; to `CCCN1CCC[C@@H]2Cc3nc(N)ncc3C[C@H]21.Cl`, 8.86%; to `c1ccn2cc(-c3ccc4c(c3)OCCO4)nc2c1`, 4.22%.

`CCc1oc(C(=O)O)cc1COC`: the “hERG current change (%, negative = inhibition) at 1uM” value is -4.45%. With `COC(=O)c1ccc(CN2CCN(CCCc3ccccc3)C(CCO)C2)cc1` (centres unmarked) the figure was -29.1%. With `COC(=O)c1ccc(-c2nc(O)c(C)s2)cc1` the figure was 9.1%; with `C=CCOc1ccccc1CN1CCC(Oc2ccc(C(=O)N3CCCC3)cc2)CC1`, -19.5%; with `O=C(CSc1nnc(-c2cccnc2)n1-c1ccccc1)Nc1ccccc1`, -44.9%. To `CN(C)CCNc1oc(COc2cccc(Cl)c2)nc1C#N` belongs -4.66%; to `COc1ccc(CNC(=O)C2CC(c3cccc([N+](=O)[O-])c3)=NO2)cc1` (centres unmarked), 5.46%.

For the compound `O=C(OCc1cc(=O)n2c(n1)sc1ccccc12)c1ccc(O)cc1`, the “hERG current change (%, negative = inhibition) at 1uM” value is 17.3%. With `Cc1ccc(Nc2nc(NCCCN3CCOCC3)nc(N)c2[N+](=O)[O-])cc1` the figure was -56.2%; with `CC(=O)N1CCN(c2nc(-c3cccs3)nc3ccccc23)CC1`, -49.4%. With `CCCc1cc(=O)[nH]c(SCC(=O)N(C)C2CCCCC2)n1` the figure was 13.3%; with `CNC(=O)C1CCN(S(=O)(=O)c2c(C)noc2/C=C/c2ccc(C)cc2)CC1`, 10.2%; with `CC(=O)c1ccc(-n2ccnc2)cc1`, 7.14%. `COc1ccc(CN2CCN(CCc3ccccc3)C(CCO)C2)c(O)c1` (centres unmarked): the “hERG current change (%, negative = inhibition) at 1uM” value stood at -26.9%. Consider `COc1ccc(-c2[nH]ncc2CN2CCC(C(=O)c3ccc(F)cc3)CC2)cc1`, for which the “hERG current change (%, negative = inhibition) at 1uM” value was -70.5%. Take `O=C(Cn1ncc2c1-c1ccccc1OC2)N1CCN(Cc2ccc3c(c2)OCO3)CC1`: the “hERG current change (%, negative = inhibition) at 1uM” value is recorded as -31%. To `Cc1cc(/C=N/NC(N)=S)c(C)n1-c1ccc(Cl)cc1` belongs 1.13%. To `Cc1ccccc1C(=O)c1cccn1CC(=O)NCCCN1CCCCC1` belongs 0.894%; to `O=C(CSc1nn(-c2ccc(F)cc2)c(=S)s1)NCC1CCCO1` (centres unmarked), -2.14%; to `O=c1cc(-c2ccccc2)oc2ccc(O)cc12`, 4.17%. Turning to `N=c1c(C(=O)NC2CCCC2)cc2c(=O)n3ccccc3nc2n1Cc1ccccc1`, the “hERG current change (%, negative = inhibition) at 1uM” value is listed as -55.9%. To `CCOc1ccc(CN2CCN(C3CCSCC3)CC2CCO)cc1` (centres unmarked) belongs -76.2%.

Consider `CC(=O)Oc1ccc(/C(C)=N/N2CCN(Cc3ccc(C)cc3)CC2)cc1`, for which the “hERG current change (%, negative = inhibition) at 1uM” value is -69.8%. With `Cn1c(=O)c2c(nc(N3CCOCC3)n2C)n(C)c1=O` the figure was -1.83%. To `O=C(Cn1cnc2cc([N+](=O)[O-])ccc2c1=O)Nc1ccccc1Cl` belongs 6.18%; to `COc1ccc(CCn2c(=N)c(C(=O)NC3CCCCC3)cc3c(=O)n4ccccc4nc32)cc1`, -84.1%; to `Cc1ccc(C(=O)C(C)OC(=O)c2ccccc2[N+](=O)[O-])cc1` (centres unmarked), 8%. `Cl.O=C(NCCCn1ccnc1)c1ccc(S(=O)(=O)N2CCCCCC2)cc1`: the “hERG current change (%, negative = inhibition) at 1uM” value is on record as 9.74%. To `Fc1ccc(CNCCc2ccc3c(c2)OCO3)cc1` belongs 13.8%; to `COC(=O)COc1cc(C)cc2oc(=O)c3c(c12)CCCC3`, -4.18%. With `CC1C=CCC2C(=O)N(c3ccccc3OC(=O)c3cccs3)C(=O)C12` (centres unmarked) the figure was 9.04%; with `O=C1OC(NC(=O)c2ccccc2)C(n2cc(CO)nn2)=C1Cl` (centres unmarked), -3.22%. With `CCOC(=O)c1c(NC(=O)Cc2ccccc2)sc2c1CCN(CC)C2.Cl` the figure was -18.3%. As for `Cn1c(CNC(=O)Nc2ccccc2Cl)nnc1SCc1ccccc1`, the “hERG current change (%, negative = inhibition) at 1uM” value is given as 2.3%. Take `CCCn1c(SCC(=O)Nc2cccc(C(=O)OC)c2)nnc1-c1cccnc1`: the “hERG current change (%, negative = inhibition) at 1uM” value turned out to be -22.5%. To `C=CCOc1ccccc1CN1CCC(Oc2ccc(C(=O)N3CCCCC3)cc2)CC1` belongs -3.91%; to `O=C(Nc1ccnn1C1CCN(C2CCC2)CC1)c1ccccc1Cl`, -28.4%; to `COC(=O)C1C(O)CCC2CN3CCc4c([nH]c5ccccc45)C3CC21` (centres unmarked), 1.1%.

Turning to `O=C(c1cccs1)N1CCN(C(=O)N2CCOCC2)CC1`, the “hERG current change (%, negative = inhibition) at 1uM” value amounted to 15.2%. As to `Cc1c(NC(=O)C(C)Oc2ccc(Br)cc2Cl)c(=O)n(-c2ccccc2)n1C` (centres unmarked), the “hERG current change (%, negative = inhibition) at 1uM” value is on record as -1.81%. As for `Cc1ccc(N2CC(C(=O)N3CCC4(CC3)CC(=O)c3ccccc3O4)CC2=O)cc1` (centres unmarked), the “hERG current change (%, negative = inhibition) at 1uM” value is -47.4%. As to `Cc1nc(-c2ccc(C(=O)N3CCCC3)cc2)cs1`, the “hERG current change (%, negative = inhibition) at 1uM” value was 9.11%.

On to `CCCCNC(=O)CN(c1ccc(Cl)c(Cl)c1)S(C)(=O)=O`, for which the “hERG current change (%, negative = inhibition) at 1uM” value is given as 7.06%. With `Cn1c(SCC(=O)Nc2cccc(F)c2)nnc1-c1cccnc1` the figure was -6.1%; with `Cc1cccc(-c2ccc(NC(=O)C3CCN(CC4CC4)CC3)cc2)c1`, -5.16%. For `CC(C)CN1CCN(Cc2nc3ccccc3s2)CC1CCO` (centres unmarked), the “hERG current change (%, negative = inhibition) at 1uM” value was -5.53%.

Take `COc1ccccc1C(=O)Nc1ccnn1C1CCN(Cc2cn(C)c3ccccc23)CC1`: the “hERG current change (%, negative = inhibition) at 1uM” value was -74.9%. With `O=C(NCCCn1ccnc1)c1cccc(Br)c1` the figure was 6.56%; with `CNC(=S)N1CCN(c2cccc(OC)c2)CC1`, 7.07%.

Regarding `COc1ccc(OC)c(CN2CCC(Cc3ccccc3)CC2)c1.O=C(O)C(=O)O`, the “hERG current change (%, negative = inhibition) at 1uM” value is -61.9%.

For `CC(C)c1ccc(/C=C(\NC(=O)c2ccccc2)C(=O)NCCCn2ccnc2)cc1`, the “hERG current change (%, negative = inhibition) at 1uM” value is on record as -63.2%. With `Cc1ccc(C)c(N2CCN(C(=O)C3CCCN(S(=O)(=O)c4c(C)[nH]c(=O)[nH]c4=O)C3)CC2)c1` (centres unmarked) the figure was 9.86%. With `CC(=O)N1CCN(c2ccccc2NC(=O)c2ccc(-c3cccc([N+](=O)[O-])c3)o2)CC1` the figure was -81.6%. With `Nc1n[nH]c2cc(=O)n(-c3cccc(C(F)(F)F)c3)nc12` the figure was 12.3%.

As for `COc1ccc(-n2nnnc2SCC(=O)Nc2ccccc2N2CCOCC2)cc1`, the “hERG current change (%, negative = inhibition) at 1uM” value was -6.62%. With `O=C1c2ccccc2C(=O)N1CCCc1nc(-c2ccccn2)no1` the figure was -4.38%; with `CCCn1nc(C(=O)Nc2ccc(N3CCOCC3)cc2)c2ccccc2c1=O`, 1.6%; with `Nc1nc(CN2CCN(c3ccccc3)CC2)nc(Nc2ccc(Cl)cc2)n1`, -44.8%. To `CCOc1nc(C)cc(C)c1S(=O)(=O)c1ccc(Cl)cc1` belongs 9.36%.
